The record followed here is PubChem BioAssay (EPA / NIEHS).

Each structure is given as a SMILES string. Calls of active or inactive are those of the source. The calls were made as follows: active = hit-call score of the fitted dose curve at least 0.9, where 1 is the maximum; inactive = score below 0.9.

Read-out in the experiment: adenosine kinase (ADK) gene, ADK (gene 132)
The experiment in a line: LTEA_HepaRG_ADK: Life Technologies and Expression Analysis (LTEA) Assay for adenosine kinase (ADK) gene using HepaRG (AID 2283471). The settings on record: mRNA level, 48 h; actives raise or lower the signal. The protocol:
LTEA_HepaRG is a cell based, multiplexed-readout assay that uses HepaRG, a human liver cell line, with measurements taken at 48 hours after chemical dosing on a 96-well plate.LTEA_HepaRG_ADK is one of 102 assay component(s) measured in the LTEA HepaRG cell culture assay. It is a marker of Steatosis.Data from the assay component LTEA_HepaRG_ADK was analyzed into 1 endpoint. This assay endpoint, LTEA_HepaRG_ADK, was analyzed with bidirectional fitting relative to DMSO as the negative control and baseline of activity. Using a type of inducible reporter, measures of mRNA induction for gain or loss-of-signal activity can be used to understand regulation of transcription factor activity. To generalize the intended target to other relatable targets, this assay endpoint is annotated to the kinase intended target family, where the subfamily is steatosis.
A total of 1060 chemcials from the ToxCast library were tested in eight-point concentration-response experiments. Cell culture and cytotoxicity assays were conducted at Thermo Fisher Scientific's Custom Services facility (Madison, WI). A single lot of human HepaRG cells (Thermo Fisher Scientific, Frederick, MD) was used for the cell culture experiments. 96-well format collagen type I coated plates of human HepaRG cells were prepared using established methods. Briefly, cryopreserved HepaRG cells were thawed, plated at a density of approximately 100,000 cells/well in HepaRG Thaw, Plate, and General Purpose media (HPRG770, Thermo Fisher Scientific), and incubated for 48 hours. 0.5% DMSO was selected as vehicle control to balance the requisite need of DMSO in HepaRG cultures to maintain differentiation (for example, baseline metabolism, proportions of hepatocytes vs. cholangiocytes), while enabling further hepatic receptor pathway activation (for example, PXR and CAR) in response to chemical exposure. 48 hours after plating, the culture medium was replaced with HepaRG Serum-Free Incudtion Media. Cells were exposed to each test chemical in duplicate and maintained in CO2 incubators for another 48 hours. Chemical plates were thawed to room temperature and 200x concentrations of treatment groups were prepared. 8-point conentration-reponse curves were made with the highest exposure at 100 uM, followed by half-log dilutions, all in 0.5% DMSO. Each test plate contained variouse controls, induction positive controls (1mM phenobarbital), cytotoxicity positive controls ([…] aflatoxin B1), vehicle controls (0.5% DMSO), and total lysis controls (0.5% DMSO). Cell morphology images were taken using an Essen IncuCyte FLR automated microscope, with six 96-well plates imaged in about 24 minutes. Images were captured and exported and JPEG files. Spent culture media was transfered to black-well plates for the LDH assay, and remaining media was sorted at -80 C for later use. Cells were treated with RLT buffer and frozen until shipped for gene expression analysis. Total RNA was isolated from the cell suspension in 75 uL of Buffer RLT (Qiagen, Germantown, MD 20874) by Quintiles/Expression Analysis (Durham, NC) using a custom isolation procedure. Total RNA from each plate well was transferred to a preamplification plate. Fluidigm's 96.96 Dynamic ArrayTM (Fluidigm, Amsterdam, the Netherlands) technology was used for gene expression analyses by quantitative reverse transcription polymerase chain reaction (qRT-PCR, performed by Quintiles/Expression Analysis, Durham, NC)89. Standard TaqManTM Assays (Applied Biosystems/ThermoFisher Scientific, Foster City, CA) were used to assess the expression of 93 genes selected based on their selectivity and sensitivity to important hepatic receptors known to be modulated by environmental chemicals; importance in human hepatocyte functionality; and hepatotoxicity. […]
As for `CON=C(C(=O)OC)c1ccccc1CON=C(C)c1cccc(C(F)(F)F)c1`, the compound was called inactive.

Take `CSc1nnc(C(C)(C)C)c(=O)n1N`: the call was inactive.

In the case of `CCOP(=S)(OCC)Oc1ccc2c(C)c(Cl)c(=O)oc2c1`, the call was inactive.

On to `CCOP(=O)(OCC)Oc1cc(C)nc(C(C)C)n1`, for which the call was inactive.

`CCC(=O)Nc1ccc(Cl)c(Cl)c1`: the compound was classed as inactive.

With `CN(C)C(=O)Nc1cccc(C(F)(F)F)c1`, the outcome was inactive.

In general, AC50 refers to the concentration at which the activity in the assay is half-maximal. As for `CCCOCC(=Nc1ccc(Cl)cc1C(F)(F)F)n1ccnc1`, the AC50 was 78.5 µM (active).

For the compound `CNc1cnn(-c2cccc(C(F)(F)F)c2)c(=O)c1Cl`, the outcome was inactive.

`CCCSP(=O)(OCC)SCCC`: the outcome was inactive.

For the compound `CNC(=O)Oc1cccc2c1OC(C)(C)O2`, the outcome was inactive.

Regarding `C=C(C)[C@H]1Cc2c(ccc3c2O[C@@H]2COc4cc(OC)c(OC)cc4[C@@H]2C3=O)O1`, the outcome was inactive.

As for `S=C1NCCN1`, the AC50 was 12.6 µM (active).

For the compound `CN(C)[C@@H]1C(=O)C(C(N)=O)=C(O)[C@@]2(O)C(=O)C3=C(O)c4c(O)cccc4[C@@](C)(O)[C@H]3[C@H](O)[C@@H]12`, the result was inactive.

As to `O=C(O)c1cc(Oc2ccc(C(F)(F)F)cc2Cl)ccc1[N+](=O)[O-]`, the compound was classed as inactive.

Consider `CCC(CC)Nc1c([N+](=O)[O-])cc(C)c(C)c1[N+](=O)[O-]`, for which the compound was called inactive.

For the compound `C[N+]1(C)CCCCC1`, the outcome was inactive.

For the compound `Cc1nn(-c2cc(NS(C)(=O)=O)c(Cl)cc2Cl)c(=O)n1C(F)F`, the compound was classed as inactive.

`CCOP(=O)(SC(C)CC)N1CCSC1=O` (stereo not given): the compound was called inactive.

For the compound `CCc1cccc(CC)c1N(COC)C(=O)CCl`, the result was inactive.

As for `C[Si](Cn1cncn1)(c1ccc(F)cc1)c1ccc(F)cc1`, the result was inactive.

For `CCOP(=O)(NC(C)C)Oc1ccc(SC)c(C)c1` (stereo not given), the compound was classed as inactive.

On to `COc1cc(OC)nc(Sc2cccc(Cl)c2C(=O)O)n1`, for which the compound was called inactive.

Regarding `CCCSP(=O)(OCC)Oc1ccc(Br)cc1Cl` (stereo not given), the compound was called inactive.

Take `CCOP(=S)(OCC)Oc1cc(C)nc(C(C)C)n1`: the call was inactive.

Consider `COP(=O)(OC)OC(Br)C(Cl)(Cl)Br` (stereo not given), for which the result was inactive.

Take `CCOP(=S)(OCC)Oc1ccc([N+](=O)[O-])cc1`: the outcome was inactive.

Consider `CCCCN(CC)c1c([N+](=O)[O-])cc(C(F)(F)F)cc1[N+](=O)[O-]`, for which the result was inactive.

In the case of `CC(C)=CC1C(C(=O)OCN2C(=O)C3=C(CCCC3)C2=O)C1(C)C` (stereo not given), the outcome was inactive.

With `CCc1cnc(C2=NC(C)(C(C)C)C(=O)N2)c(C(=O)O)c1` (stereo not given), the compound was called inactive.

`N#CSCSC#N`: the compound was called inactive.

With `COP(=O)(OC)C(O)C(Cl)(Cl)Cl` (stereo not given), the compound was classed as inactive.

`COc1cccc(C(=O)NN(C(=O)c2cc(C)cc(C)c2)C(C)(C)C)c1C`: the outcome was inactive.

Turning to `O=c1ccc(=O)[nH][nH]1`, the compound was called inactive.

As to `CC1(C(=O)Nc2ccc(O)c(Cl)c2Cl)CCCCC1`, the compound was classed as inactive.

As for `CC(COc1ccc(Oc2ccccc2)cc1)Oc1ccccn1` (stereo not given), the compound was classed as inactive.

As to `Cc1ccn2nc(S(=O)(=O)Nc3c(F)cccc3F)nc2n1`, the outcome was inactive.

Turning to `Nc1nc(N)nc(NC2CC2)n1`, the call was inactive.

With `CSc1nc(NC(C)C)nc(NC(C)C)n1`, the outcome was inactive.

Consider `CC(C)[C@H](C(=O)O[C@H](C#N)c1cccc(Oc2ccccc2)c1)c1ccc(Cl)cc1`, for which the call was inactive.

Consider `CCCCOC(=O)[C@@H](C)Oc1ccc(Oc2ccc(C#N)cc2F)cc1`, for which the outcome was inactive.
